± gives the standard deviation of the averaged measurements. Whole data set: some 25,000 sequences, median “ln(normalized median fluorescence intensity)” near 7.9, cut for the highest 2% near 11. This excerpt belongs to a sample that is enriched for the highest values.
system: PfAP2-I AP2 domain 3 (GST-tagged); experiment: gcPBM binding intensity (ln(normalized median fluorescence intensity)); higher = stronger DNA binding
Procedure, shortened: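 Binding intensity is defined as the maximum Masliner-normalised natural-log median intensity across replicate spots for either probe orientation. It was measured on an Agilent 4 × 180k array of primer-extended double-stranded 36-bp intergenic genomic probes and negative controls, to which GST-tagged P. falciparum DNA-binding domains made in E. coli were applied for 1 h in 1× PBS with 1% milk, 0.2 mg/ml BSA, 0.5% salmon testes DNA and 0.03% Triton X-100. Detection was by Alexa488 anti-GST antibody and scanning at 488 nm.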

| Sequence | gcPBM binding intensity (ln) |
| --- | --- |
| GTAGGCATTAAAAAATGTACAAAATATTATGAATTG [XGTACX_site1615] | 7.65 ± 0.55 |
| AAAAATAAAGGGTGTGCACACAAAAATATATATATA [CACACA_site1727] | 9.8 ± 0.14 |
| GTTTTAACAAAATTAGTGCATTTATCAATTATATAA | 10.5 ± 0.14 |
| TTTATAAAGGGAAAGGTGCAAAAGGTGAAAGTTTTA | 10.9 ± 0.44 |
| GTATAGAGAAAAAACTGTACTTTATATAAATATTTA [XGTACX_site3972] | 7.53 ± 0.3 |
| TGTATGTTATATACAACACACAAAAAAAAACAAGTT [CACACA_site301] | 7.62 ± 0.7 |
| AATAAAAATAATATAGTGCATAATATAAGGAAAAAA | 11.1 ± 0.49 |
| GAATAAATATTAAATGTGCACTTGAATAGATGTAAA | 10.1 ± 0.16 |
| AAAAAAAAAAAAAGTACACACTTTTGCGTACATGTA [CACACA_site7449] | 8.06 ± 0.63 |
| ATAATTATTCTTATGGTGCACTGAATATACATGTTG [GTGCAC_site9760] | 11.1 ± 0.47 |
| ATTATTATAGATATAACACACATAATTACATACTTA [CACACA_site6837] | 7.97 ± 0.14 |
| TCTATGAATTAATATGCATGTAACGTATTTATACTT [TGCATGCA_site669] | 7.67 ± 0.83 |
| AGACAATATCTTATTTGTACATATGTATTCCTCATA [XGTACX_site5757] | 7.88 ± 0.63 |
| TTAATTAAATATAGGGGTACATATTATATATGTTTT [XGTACX_site3677] | 7.76 ± 0.42 |
| TATATATATATAATAGTGCATAAATAAATATATAAA | 11.2 ± 0.45 |
| ATGTTAATTAATGAGGTGCATTGAATATTTCAATAA | 10.9 ± 0.73 |
| GTTTTTAAGAAAAACACACACTCCTGTTATTTTATA [CACACA_site3696] | 7.67 ± 0.72 |
| ATTATTAATAATTGTGTGCACAAATATTTATATGCT | 10.815 ± 0.007 |
| AGAAGAAAAGTAAAAAGTACATTATTCATGGCCTAT [XGTACX_site5601] | 7.46 ± 0.7 |
| CATTAATTTAATAAATGTACATAAAATATATATTAT [XGTACX_site8085] | 7.89 ± 0.36 |
| TATTTTTGGTTATGTGTGCACTATGAACAACAAAAT | 11.4 ± 0.26 |

| Sequence | gcPBM binding intensity (ln) |
| --- | --- |
| AAAATTAAAAATAACACACACATATATATATTTATA [CACACA_site2776] | 7.66 ± 0.34 |
| TTTTTCTTTTTTTGTTGTACATTTTGTAATATTTAC [XGTACX_site4102] | 7.9 ± 0.59 |
| AAAGAAAACGGACTTTGTACTTAAATATAATATAAA [XGTACX_site8585] | 7.69 ± 0.34 |
| TATATCATTATATAAACACACAATATGTTTTTTATA [CACACA_site3781] | 7.42 ± 0.54 |
| TTTAAAATAAATTAATAGAACAAAAATAAAATGATT [GTGCAC_negctrl_site375] | 7.78 ± 0.67 |
| AAAATTAAAATACGTACACACCTTATCTTTTTGGCT [CACACA_site4311] | 8.21 ± 0.19 |
| TCCTGCCTCTCTTTGGTGCGTTGTAACCCTCGAGGA | 10.3 ± 0.11 |
| ATTATATACAAATAAAGTACATAAACAAATTCAGAA [XGTACX_site1187] | 7.77 ± 0.47 |
| ATATATATATAGTACGCACACATAGTTGTACATTAA [CACACA_site2787] | 9.21 ± 0.13 |
| CACATTAATTTTTGGGTGCACTTGGGAAATTTTGGT | 10.9 ± 0.51 |
| GTATTCATGCTAAAGGTGCAATAATTTTTATAATAA [GTGCAC_site9603] | 11.5 ± 0.61 |
| TTTATTTTCCAAAGGGTGCACATAGTTAAAACGATA [GTGCAC_site9855] | 11.1 ± 0.29 |
| TTTATTTATATAATTACACACATATATACGCAAATG [CACACA_site2794] | 7.78 ± 0.31 |
| AAAGATATAAATTACTGTACTAATGAAATTGGTAAA [XGTACX_site3582] | 7.67 ± 0.28 |
| TATTTTATATAAAGGTGTACTTATACAAAAATATAT [XGTACX_site7435] | 8.14 ± 0.28 |
| ATAAGTATAAGAATCAGTACACAGTTTCTACATACT [XGTACX_site5834] | 7.56 ± 0.51 |
| AGTAGATTTTTATTAGTGCATTTTATACTACAAAAA | 9.71 ± 0.24 |
| TTATAATATGGATACACACACATATATAAATATATA [CACACA_site5314] | 7.68 ± 0.38 |
| TATTTTATAATAGGCACACATATAAAAATATATATA [CACACA_site4127] | 7.96 ± 0.52 |
| TTCTATATATTATATGCATGTAAAACATATTAAAAT [TGCATGCA_site662] | 7.93 ± 0.61 |
| TATAATTATATTTGGAGTACAAATTTTTTTTTTTTT [XGTACX_site7494] | 7.765 ± 0.007 |

| Sequence | gcPBM binding intensity (ln) |
| --- | --- |
| ATTTTTTAAAATATTTGTACATATATAATGCATATA [XGTACX_site7026] | 8.17 ± 0.17 |
| TAAATATATTTCATGACATGCAACTTGTTTTTTTGT [TGCATGCA_site456] | 7.63 ± 0.7 |
| AACATGTTAAAATAAACACACAGCTAAGGTTTTTTT [CACACA_site157] | 7.4 ± 0.69 |
| AATATATAAATTAATACATGCACATATAGAAAGGGA [TGCATGCA_site472] | 8.7 ± 0.52 |
| ATATATATATAAAGTTGTACATTTTTTATTTTTTCA [XGTACX_site7847] | 9.09 ± 0.16 |
| TATATATATAAATGAATGCACTTTAGAAAAAAGTAC | 10.2 ± 0.23 |
| TTATATAATTTAATAGTGCAATTATATTAATTTTTC | 9.82 ± 0.42 |
| TTGTATTAAAATCAAGTGCATATAATTTAAGTTCAT [GTGCAC_site9495] | 9.54 ± 0.042 |
| TGTGCACATAATTAGTGTACATTTTTTATTTAGACA [XGTACX_site317] | 10.3 ± 0.88 |
| CACATACACATACAAACACACATTATGTATATATAT [CACACA_site1599] | 8.16 ± 0.84 |
| AATAACAAAATATTAACACACATAACATATTATAAA [CACACA_site2803] | 7.55 ± 0.47 |
| CGGACATACTAACGGACACACGTAAGAAAAAAAAAG [CACACA_site4504] | 7.79 ± 0.58 |
| TCTAATAAAATAAATACATGCATACATACATACATA [TGCATGCA_site895] | 7.76 ± 0.63 |
| CATAACATAAAATAGGTGCACAAAAATTGTAATTGA | 11.37 ± 0.021 |
| ATATGATCATAAAACACACACACAAAAAAAAAAAAA [CACACA_site1806] | 7.95 ± 0.75 |
| ATTATTATATAGTGTGCATGCAATATTAATAAAACC [TGCATGCA_site245] | 8.79 ± 0.52 |
| ATTGTTATTTATTGTGTGCGCATTAATACATACATA [GTGCAC_site9982] | 8.95 ± 0.41 |
| ATTTTTTTTTTTTTTTTTTTTGCACCATAAAATAAT [CACACA_negctrl_site1324] | 11.2 ± 0.56 |
| TTAAAATAGATATTAGTGCAAAAAAAAAAAAATAAA | 10.7 ± 0.23 |

Reference: the supplement of paper PMC11417369
